PubChem BioAssay AID1663 (Broad Institute, 2009)
The campaign covered roughly 300,000 compounds. About 660 (0.22%) were called active. What follows is part of a selection rich in actives, with near analogues and random picks from the rest. Values without a mark were called inactive.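 Rule for the calls: active = mean replicate score, as percent of positive control, at or above 50; inconclusive = mean below 50 but at least one replicate at or above 50; inactive = mean and every replicate below 50.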

Experiment: inhibitors of platelet dense granule secretion, primary screen, cell-based, MLPCN, human platelets (AID 1663)
Conditions: human platelet-rich plasma, SFLLRN dense granule ATP release, luminescence; stronger effect = higher value;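 compounds screened at 7.5 µM in platelet-rich plasma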

Row | Structure (SMILES) | inhibition
1 | CCc1ccc(-c2nc(SCC(=O)NC3CCCC3)n[nH]2)cc1 | -5.4%
2 | O=C(Nc1ccncc1)Nc1ccc(F)cc1 | 4.47%
3 | COc1ccc(S(=O)(=O)NC(C)C(=O)Nc2cccc([N+](=O)[O-])c2)cc1 (stereo not given) | 3.55%
4 | Cc1cc(C)cc(OCC(=O)O/N=C(\N)Cc2ccc([N+](=O)[O-])cc2)c1 | 1.64%
5 | Cc1ccc(NC(=O)CSCC(=O)Nc2sccc2C#N)cc1 | -1.59%
6 | CC(C)Oc1ccc(CCc2n[nH]c(=S)n2Cc2ccccc2)cc1 | -6.11%
7 | Cc1ccc(S(=O)(=O)c2nc(NCCCn3ccnc3)sc2Cl)cc1 | -1.94%
8 | COc1ccc(-c2cn3ccsc3n2)cc1 | 16.7%
9 | Cc1ccc(N=Cc2c(O)n(-c3nccs3)c(=O)c3ccccc23)c(C)c1 | -7.35%
10 | COc1ccc(/C=N/NC(=O)Cn2cc(C(F)(F)F)ccc2=O)cc1 | 3.51%
11 | C=C(C)COc1ccc(-c2ncncc2-c2ccc(OC)cc2)c(O)c1 | 3.43%
12 | CCOc1ccc(S(=O)(=O)N2CCC(C(=O)NCc3ccccn3)CC2)cc1Cl | -1.17%
13 | Cc1c(C#N)c(NC(=O)c2ccccc2)n(Cc2ccccc2)c1C | -12.1%
14 | CN1CCN(c2ccc(NC(=O)c3ccccc3)cc2)CC1 | 28.5%
15 | CN(C)c1nc(=Nc2cccc(Cl)c2)ss1 | -3.66%
16 | O=C(c1ccco1)N1CCN(CCOc2ccccc2)CC1 | -1.03%
17 | CC(=O)Nc1ccc(S(=O)(=O)NCC2CCC(C(=O)NCCc3ccccc3)CC2)cc1 (stereo not given) | -0.696%
18 | N#Cc1c(N)nc2c3c(sc(=N)c2c1N)NC(=O)CC3c1ccccc1Cl (stereo not given) | -3.78%
19 | Cc1nc2cc(NC(=O)NC3CC3)ccc2n1C | -7.31%
20 | CCOc1ccc(C(=O)Nc2cccc(SC)c2)cc1 | 25.4%
21 | O=[N+]([O-])c1ccc2c(c1)Nc1nc3ccccc3nc1N2 | -4.77%
22 | COc1ccc(Cc2nnc(NC(=O)c3ccc(OC)cc3OC)s2)cc1 | -12.4%
23 | CCCC(C)C(=O)OCC(=O)Nc1c(Br)cc(C)cc1Br (stereo not given) | 20.5%
24 | Cn1nc(C(F)(F)F)c(C(=O)Nc2cccc(C(F)(F)F)c2)c1SCc1ccc(Cl)cc1 | 0.563%

Row | Structure (SMILES) | inhibition
25 | O=C1/C(=C/c2ccc(F)cc2)SC(=S)N1NS(=O)(=O)c1ccccc1 | -3.17%
26 | NS(=O)(=O)c1ccc2nc(NC(=O)C3=COCCO3)sc2c1 | -2.24%
27 | O=C(CSc1ccc2nnc(-c3ccccc3)n2n1)N1CCCc2ccccc21 | 17.4%
28 | O=C(Cc1cccs1)Nc1nnc(SCc2ccc(F)cc2)s1 | -6.18%
29 | COc1ccccc1-n1c(-c2cc(-c3ccco3)[nH]n2)n[nH]c1=S | 3.67%
30 | O=C(O)CC/C(=C\c1cc2c(cc1Br)OCO2)c1nc2ccccc2s1 | 17.4%
31 | C/C(=N\Nc1nncc2ccccc12)c1ccc(Cl)c([N+](=O)[O-])c1 | -6.62%
32 | CCN(CC)C(=O)Oc1ccc(Br)cc1C(=O)Nc1ccc(F)c(Cl)c1 | -3.91%
33 | COc1ccc(C(=O)COC(=O)c2ccc3ccccc3n2)cc1 | -2.98%
34 | CCOc1ccc(C2C3=C(CCCC3=O)N(CC(=O)O)C3=C2C(=O)CCC3)cc1 | -23.7%
35 | C=CCn1c(-c2ccc(Cl)cc2)ccc(C#N)c1=O | 1.51%
36 | COc1ccc(C(=O)Nc2ccccc2C(=O)N/N=C/c2ccc(O)c(OC)c2)cc1 | 97.1% (active)
37 | O=C(Nc1ccc(S(=O)(=O)NCC2CCCO2)cc1)c1ccc(F)cc1 (stereo not given) | -4.99%
38 | NNC(=O)CNC(c1ccccc1)c1cc(Cl)ccc1NC(=O)c1ccccc1 (stereo not given) | 2.02%
39 | CCN1CCN(C(=O)C2CCCN(S(=O)(=O)c3ccc(OC)c(OC)c3)C2)CC1 (stereo not given) | 5.04%
40 | CCOC(=O)C1C(c2ccc(OC)c(OC)c2)c2c([nH][nH]c2=O)CC1(C)O (stereo not given) | 57.3% (active)
41 | Cc1ncn2cc(-c3ccc(Cl)cc3Cl)[nH]c(=O)c12 | -3%
42 | CC(C)Cn1c(=O)c2ccccc2n2c(CCC(=O)NCc3ccccn3)nnc12 | 3.52%
43 | CNC(=O)C1CC(=O)N(Cc2ccc3c(c2)OCO3)C(=Nc2ccc(F)cc2)S1 (stereo not given) | -5.44%
44 | COc1ccc(/C=N/NC(=O)c2ccc3c(c2)OCCO3)c(OC)c1 | -1.2%
45 | CCC(C)(C)NC(=O)CN(C(=O)CCC(=O)Nc1cc(C)ccn1)c1ccc2c(c1)OCCO2 | 0.138%
46 | Cc1nc(CC(=O)NNS(=O)(=O)c2ccc(F)c(Cl)c2)cs1 | 12.2%
47 | CCOCCCN(C(=O)Cn1nnc(-c2ccc(OC)c(OC)c2)n1)C(CC)C(=O)NC1CCCC1 (stereo not given) | 7.27%
48 | COc1ccc(C(C(=O)NC(C)(C)C)N(Cc2ccc(F)cc2)C(=O)CCC(=O)Nc2cc(C)on2)cc1 (stereo not given) | 2.89%

Row | Structure (SMILES) | inhibition
49 | CCOC(=O)C1C(c2ccc(Cl)cc2)NC(=S)NC1(O)C(F)(F)F (stereo not given) | -3.31%
50 | C=CCn1c(C)cc(C2=NNC(=NCC)SC2)c1C | 50.4% (active)
51 | CC(C)(C)NC(=O)NC(=O)COC(=O)C1c2ccccc2Oc2ccccc21 | -3.75%
52 | COc1ccc(CNC(=O)c2cc(C(=O)C3CC3)c[nH]2)cc1 | -3.25%
53 | Cc1cnc(NC(=O)c2ccccn2)s1 | 52.7% (active)
54 | COc1cc(/C=N/NC(=O)c2ccc(N3CCCC3=O)cc2)ccc1O | -4.06%
55 | O=C(NCC1(N2CCCCC2)CCCCC1)c1ccc(NS(=O)(=O)c2ccc(F)cc2)cc1 | 52.6% (active)
56 | Cc1cc(C(F)(F)F)nn1-c1nc(-c2ccco2)cc(C(F)(F)F)n1 | 0.688%
57 | OC(CNCc1ccc(Cl)c(Cl)c1)c1ccccc1 (stereo not given) | 52.7% (active)
58 | O=C(Oc1ccc(-c2nc(-c3ccccn3)no2)cc1)c1ccccc1 | 83.2% (active)
59 | O=C(CCn1nnnc1CN1CCOCC1)N1CCC(c2ccccc2Cl)C1 (stereo not given) | 2.44%
60 | CN(C)S(=O)(=O)c1cccc(C(=O)OCC(=O)N2CCCC2=O)c1 | -9.7%
61 | Cc1ccc2c(cnn2C(=O)CCC(=O)NC2CCCC2)c1 | 6.24%
62 | Cc1ccc(Oc2nc(-c3ccccn3)nc3ccccc23)cc1 | 7.76%
63 | O=S(=O)(c1ccccc1)N1CCc2ccccc21 | 2.42%
64 | CCOC(=O)Cc1cc(=O)[nH]c(/N=C(\N)Nc2ccc(OC)cc2)n1 | 8.61%
65 | COc1ccc(CCN2C(=O)N(c3ccc(OC)cc3)C(=O)C2CC(=O)Nc2ccc(OC)cc2)cc1 (stereo not given) | -2.02%
66 | CCOC(CNC(=O)C(=O)NCC(c1ccco1)N1CCN(c2ccc(OC)cc2)CC1)OCC (stereo not given) | -9.05%
67 | Cn1cc([N+](=O)[O-])c(C(=O)Nc2ccc3c(c2)OCCO3)n1 | 31.8%
68 | Cc1ccc(NC(=O)OCc2cncs2)cc1 | -1.58%
69 | CC(NC(=O)c1ccccc1C(=O)O)c1ccc(-n2ccnc2)cc1 (stereo not given) | 13.8%
70 | Cc1csc(Nc2ccc(Cl)cc2)[n+]1-c1ccc(Cl)cc1 | -1.67%
71 | Cc1nonc1C(=O)N/N=C/c1ccc(O)cc1 | 103% (active)
72 | COc1cc(SC)ccc1C(=O)Nc1cc(C)ccn1 | 5.66%

Row | Structure (SMILES) | inhibition
73 | CC1CCCCN1S(=O)(=O)c1ccc(C(=O)Nc2nnc(-c3cccs3)o2)cc1 (stereo not given) | -0.561%
74 | Cc1ccc2c(C)c(C(=O)N(C)CCC3CCCCO3)oc2c1C (stereo not given) | 4.71%
75 | O=C(Nc1ccc(Cl)cc1)Nc1ccc(Oc2cccnc2)nc1 | 2.76%
76 | COc1ccccc1C(=O)COC(=O)CNS(=O)(=O)c1ccc(NC(C)=O)cc1 | 6.24%
77 | CC(=O)N1CCN(CC(c2ccccc2)c2ccccc2)CC1 | 7.74%
78 | O=C(Nc1ccn(Cc2ccc(F)cc2)n1)c1ccncc1 | 50.5% (active)
79 | CC(CCc1ccc(O)cc1)NCc1ccc(Cl)cc1Cl (stereo not given) | 1.67%
80 | Cc1ccc(S(=O)(=O)N2CCOCC2)cc1C(=O)OC1CCCCC1=O (stereo not given) | -6.92%
81 | O=C(COC(=O)c1ccc[nH]c1=O)Nc1ccc2c(c1)OC(F)(F)O2 | 5.92%
82 | COc1ccc(C(=O)Nc2ccccc2C(=O)NCc2ccco2)cc1 | 12%
83 | C=CCNCCCCOc1ccccc1 | 3.06%
84 | COc1cc(NC(=S)NNC(=O)CC(C)C)c(OC)cc1Cl | -6.51%
85 | Cc1c(Cl)cccc1NC(=O)NCc1ccc(C)n1C | -4.12%
86 | COC(=O)c1c(NC(=O)CN2C(=O)NC(CCc3ccccc3)C2=O)sc2c1CCCCC2 (stereo not given) | -0.263%
87 | CCOC(=O)c1cnc2nc(SCc3ccccc3Cl)[nH]n2c1=O | 3.83%
88 | C/C(=N\NC(=O)c1cc2c(s1)CCC(C)C2)c1cccnc1 (stereo not given) | 9.94%
89 | CC1CCC2(CC1)NC(=O)N(Cc1nnc(-c3cccs3)o1)C2=O (stereo not given) | 3.04%
90 | Cc1nc2ccc(C(=O)N/N=C/c3ccc(O)cc3)cc2[nH]1 | -1.64%
91 | COc1ccc(NC(=O)CC2C(=O)OCC3CCCCN32)cc1Cl (stereo not given) | 7.17%
92 | O=C(Oc1ccc(Br)cc1)c1cccnc1 | 3.93%
93 | CN=C1S/C(=C\c2c(OC)cc(OC)cc2OC)C(=O)N1C | 10.3%
94 | COc1cccc(CNC(=O)CCCC(=O)Nc2cccc([N+](=O)[O-])c2)c1 | 6.93%
95 | Brc1ccc(C2CC(c3ccccc3)=Nc3ccccc3N2)cc1 (stereo not given) | 7.02%
